In the supplement of paper PMC10849652:
About 7,900 targets were measured; listed, in parts, are those with a hit and a random draw of the rest. About 0.6% of all pairs of compound and target were hits.

Experiments:
Assay in all cases: log2 fold change, soluble protein after heating vs DMSO (PISA); higher = thermal stabilisation; K562 cells, 10 uM, 30 min; active = over 0.2 and 3.5 SD of the protein, either way, in both replicates (recomputed)
[1] = compound: NC(=O)Nc1cc(-c2cccc(F)c2)sc1C(=O)N[C@H]1CCCNC1
How it was run: (§1)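 Thermal stability values are relative to control samples and come from duplicates. They are expressed as log2 fold changes. For measurement, K562 cells (2×10^6 cells/mL) received 10 μM compound for 30 min, and aliquots were heated for 3 min over 48°C-58°C, pooled, and extracted at 4°C in PBS with 0.5% NP-40. Soluble protein, the supernatant after 21,000xg for 90 min, was quantified by TMTpro 16plex LC-MS/MS with equalised channel sums.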

[2] = compound: NC(=O)c1cnc(N[C@@H]2CCCC[C@@H]2N)nc1Nc1cccc(-n2nccn2)c1
How it was run: as §1

[3] = compound: NC1(c2ccc(-c3nc4ccn5c(=O)[nH]nc5c4cc3-c3ccccc3)cc2)CCC1
How it was run: as §1

[4] = compound: NCC(=O)Nc1ccc(-n2nc(C(F)(F)F)cc2-c2ccc3c(ccc4ccccc43)c2)cc1
How it was run: as §1

[5] = compound: Nc1ccccc1NC(=O)c1ccc(CNC(=O)OCc2cccnc2)cc1 [entinostat]
How it was run: as §1

[6] = compound: O=C(CCCCCCC(=O)Nc1ccccc1)NO [vorinostat]
How it was run: as §1

[7] = compound: O=C(CCCCCCNC(=O)c1cnc(N(c2ccccc2)c2ccccc2Cl)nc1)NO [citarinostat]
How it was run: as §1

[8] = compound: O=C(O)c1ccc2c(c1)nc(Nc1cccc(Cl)c1)c1ccncc12 [silmitasertib]
How it was run: as §1

[9] = compound: O=C1NC(=O)C(c2cnc3ccccn23)=C1c1cn2c3c(cc(F)cc13)CN(C(=O)N1CCCCC1)CC2
How it was run: as §1

[10] = compound: c1cc(OCCN2CCCCC2)cc(-c2n[nH]c3ccc(-c4nnc[nH]4)cc23)c1
How it was run: as §1

[11] = compound: c1cn2cc(-c3ccc4cn[nH]c4c3)nc(Nc3ccc(N4CCOCC4)cc3)c2n1 [entospletinib]
How it was run: as §1

Measured: log2 fold change

AFDN isoform 5 (UniProt P55196)
Chain of UniProt P55196 (P55196 whole entry, looked up): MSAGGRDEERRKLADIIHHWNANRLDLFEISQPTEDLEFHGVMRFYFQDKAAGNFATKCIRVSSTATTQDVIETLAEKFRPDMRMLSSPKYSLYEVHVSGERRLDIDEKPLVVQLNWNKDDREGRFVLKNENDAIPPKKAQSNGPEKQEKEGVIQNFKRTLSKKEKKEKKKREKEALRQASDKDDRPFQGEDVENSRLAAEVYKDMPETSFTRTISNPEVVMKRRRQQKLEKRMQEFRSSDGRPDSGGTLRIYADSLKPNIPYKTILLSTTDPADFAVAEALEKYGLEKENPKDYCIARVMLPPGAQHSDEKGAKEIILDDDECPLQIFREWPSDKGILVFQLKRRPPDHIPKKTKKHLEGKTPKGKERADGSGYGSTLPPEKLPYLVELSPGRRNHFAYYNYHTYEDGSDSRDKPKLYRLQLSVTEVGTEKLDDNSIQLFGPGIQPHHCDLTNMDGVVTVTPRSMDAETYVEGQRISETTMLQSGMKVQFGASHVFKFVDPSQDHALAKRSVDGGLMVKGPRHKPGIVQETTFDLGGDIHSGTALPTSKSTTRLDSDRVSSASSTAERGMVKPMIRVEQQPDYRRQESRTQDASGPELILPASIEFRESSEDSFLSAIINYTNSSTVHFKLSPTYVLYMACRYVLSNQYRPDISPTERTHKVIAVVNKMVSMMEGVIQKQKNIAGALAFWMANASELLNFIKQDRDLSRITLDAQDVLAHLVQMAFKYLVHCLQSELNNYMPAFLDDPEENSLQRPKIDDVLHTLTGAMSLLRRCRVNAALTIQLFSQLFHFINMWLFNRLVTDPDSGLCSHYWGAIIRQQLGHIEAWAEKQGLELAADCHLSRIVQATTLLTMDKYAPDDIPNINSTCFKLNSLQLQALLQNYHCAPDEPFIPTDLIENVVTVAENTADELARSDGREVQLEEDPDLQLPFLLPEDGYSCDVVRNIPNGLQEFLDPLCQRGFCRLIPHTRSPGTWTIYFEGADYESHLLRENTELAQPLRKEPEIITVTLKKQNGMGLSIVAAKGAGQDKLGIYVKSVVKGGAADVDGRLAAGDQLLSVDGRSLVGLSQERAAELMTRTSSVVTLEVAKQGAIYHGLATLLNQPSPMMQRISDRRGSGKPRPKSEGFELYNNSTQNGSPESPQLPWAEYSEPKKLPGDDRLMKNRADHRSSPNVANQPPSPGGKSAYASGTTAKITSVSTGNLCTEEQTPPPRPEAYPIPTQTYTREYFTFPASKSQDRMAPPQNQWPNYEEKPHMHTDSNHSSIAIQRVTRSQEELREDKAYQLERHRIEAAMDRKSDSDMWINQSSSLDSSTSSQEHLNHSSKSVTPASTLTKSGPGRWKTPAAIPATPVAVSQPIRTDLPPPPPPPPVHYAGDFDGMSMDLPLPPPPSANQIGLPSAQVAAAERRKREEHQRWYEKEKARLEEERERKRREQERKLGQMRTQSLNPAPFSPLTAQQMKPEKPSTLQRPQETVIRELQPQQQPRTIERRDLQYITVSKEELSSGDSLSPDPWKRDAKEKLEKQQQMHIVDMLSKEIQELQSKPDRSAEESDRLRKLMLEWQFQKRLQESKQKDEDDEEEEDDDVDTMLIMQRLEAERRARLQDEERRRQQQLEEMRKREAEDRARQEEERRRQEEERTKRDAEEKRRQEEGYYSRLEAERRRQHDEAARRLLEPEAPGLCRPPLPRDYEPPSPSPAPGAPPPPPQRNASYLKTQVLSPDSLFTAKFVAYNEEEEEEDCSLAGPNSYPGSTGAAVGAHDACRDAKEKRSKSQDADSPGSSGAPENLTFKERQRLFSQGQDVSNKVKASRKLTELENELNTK
inactive: [1] -0.154 | [2] -0.009 | [3] -0.099 | [4] -0.025 | [5] 0.008 | [6] 0.019 | [7] 0.079 | [8] -0.012 | [9] -0.052 | [10] -0.068 | [11] -0.041

ADD2 (UniProt P35612)
inactive: [1] 0.048 | [2] 0.039 | [3] 0.036 | [4] 0.024 | [5] -0.038 | [6] 0.023 | [7] 0.024 | [8] -0.054 | [9] -0.092 | [10] 0.013 | [11] -0.008

ABHD11 (UniProt Q8NFV4)
inactive: [2] -0.089 | [3] -0.139 | [4] 0.016 | [6] -0.042 | [7] 0.058 | [8] -0.021 | [9] -0.159 | [10] -0.009 | [11] 0.006

AGAP3 isoform 4 (UniProt Q96P47)
inactive: [1] 0.034 | [2] -0.128 | [3] -0.001 | [5] 0.021 | [7] -0.063 | [8] -0.019 | [9] 0.127 | [10] -0.18 | [11] 0.036

BSCL2 isoform 4 (UniProt Q96G97)
inactive: [2] -0.197 | [3] -0.013 | [4] 0.007 | [6] 0.074 | [8] 0.172 | [9] 0.033

ARL4A (UniProt P40617)
inactive: [2] -0.276 | [3] -0.117 | [8] 0.068

ARHGAP25 isoform 4 (UniProt P42331)
inactive: [2] 0.068 | [3] -0.181 | [4] -0.127 | [6] -0.099 | [7] 0.105 | [8] 0.213 | [9] 0.021 | [10] -0.049 | [11] 0.073

AUH (UniProt Q13825)
inactive: [2] 0.011 | [3] -0.023 | [4] 0.103 | [6] 0.018 | [7] -0.103 | [8] -0.061 | [10] 0.003 | [11] -0.068

AUNIP isoform 2 (UniProt Q9H7T9)
inactive: [1] -0.194 | [2] -0.037 | [4] 0.073 | [5] 0.003

ARRDC1 (UniProt Q8N5I2)
inactive: [1] 0.013 | [3] -0.06 | [4] 0.057 | [5] 0.075 | [6] -0.086 | [7] 0.056 | [8] 0.075 | [9] -0.008 | [10] -0.001 | [11] -0.014

AZI2 (UniProt Q9H6S1)
Chain of UniProt Q9H6S1 (Q9H6S1 whole entry, looked up): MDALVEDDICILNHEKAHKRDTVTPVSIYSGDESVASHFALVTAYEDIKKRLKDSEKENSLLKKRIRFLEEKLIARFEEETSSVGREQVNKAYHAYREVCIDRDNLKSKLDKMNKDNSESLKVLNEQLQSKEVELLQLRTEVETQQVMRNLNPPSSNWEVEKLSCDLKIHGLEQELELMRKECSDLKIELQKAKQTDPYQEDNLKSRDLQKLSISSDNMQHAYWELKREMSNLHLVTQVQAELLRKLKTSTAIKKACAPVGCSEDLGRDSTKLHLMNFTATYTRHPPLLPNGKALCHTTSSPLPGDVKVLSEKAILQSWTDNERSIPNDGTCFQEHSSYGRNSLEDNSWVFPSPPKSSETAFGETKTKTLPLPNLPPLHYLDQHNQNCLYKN
inactive: [1] -0.094 | [4] -0.152 | [5] 0.041 | [7] -0.014 | [10] -0.028 | [11] -0.142

ADPRH (UniProt P54922)
Chain of UniProt P54922 (P54922 whole entry, looked up): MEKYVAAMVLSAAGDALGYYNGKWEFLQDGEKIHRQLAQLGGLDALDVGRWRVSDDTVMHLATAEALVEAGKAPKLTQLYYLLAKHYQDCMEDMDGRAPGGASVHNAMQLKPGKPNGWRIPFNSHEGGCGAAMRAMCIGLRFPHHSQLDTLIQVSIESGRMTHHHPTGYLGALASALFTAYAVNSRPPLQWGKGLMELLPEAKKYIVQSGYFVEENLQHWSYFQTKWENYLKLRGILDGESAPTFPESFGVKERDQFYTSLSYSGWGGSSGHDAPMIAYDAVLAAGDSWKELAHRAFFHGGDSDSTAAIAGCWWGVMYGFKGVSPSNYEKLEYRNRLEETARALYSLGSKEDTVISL
active: [4] -0.623
inactive: [1] 0.015 | [3] -0.178 | [5] -0.034 | [6] -0.039 | [8] 0.086 | [9] -0.104

AASDH (UniProt Q4L235)
inactive: [1] -0.044 | [3] -0.12 | [4] -0.166 | [5] 0.007 | [6] 0.051 | [8] 0.036 | [9] -0.064

BRAF, A0A2R8Y8E0
inactive: [2] 0.214 | [3] -0.31 | [8] -0.064

AARSD1 (UniProt Q9BTE6)
inactive: [2] -0.066 | [3] -0.048 | [7] 0.144 | [8] 0.137 | [10] 0.066 | [11] -0.371

ABCA3 (UniProt Q99758)
inactive: [1] 0.021 | [2] -0.001 | [4] -0.196 | [5] -0.064 | [6] 0.02 | [7] 0.021 | [9] 0.134 | [10] 0 | [11] 0.141

BAIAP2 isoform 4 (UniProt Q9UQB8)
inactive: [1] 0.019 | [5] -0.095

BAP18 isoform 3 (UniProt Q8IXM2)
inactive: [3] -0.042 | [6] 0.192 | [8] -0.119

AIF1 (UniProt P55008)
Chain of UniProt P55008 (P55008 whole entry, looked up): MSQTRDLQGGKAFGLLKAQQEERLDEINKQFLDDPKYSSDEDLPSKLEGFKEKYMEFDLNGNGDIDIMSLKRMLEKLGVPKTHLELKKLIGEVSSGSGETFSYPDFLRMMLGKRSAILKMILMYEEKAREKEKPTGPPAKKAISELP
inactive: [1] 0.04 | [2] 0.004 | [4] 0.021 | [5] -0.105 | [9] 0.068

ABCA4 (UniProt P78363)
inactive: [1] 0.007 | [2] -0.092 | [3] 0.061 | [5] 0.002 | [6] 0.124 | [7] 0.013 | [8] -0.082 | [9] -0.041 | [10] 0.157 | [11] -0.079

ARMC8 isoform 6 (UniProt Q8IUR7)
inactive: [2] -0.023 | [4] 0.025

ATXN7L3 isoform 2 (UniProt Q14CW9)
inactive: [1] 0.182 | [2] 0.033 | [3] 0.207 | [5] -0.346 | [7] -0.087 | [8] -0.373 | [10] 0.051 | [11] 0.494

BRIP1 (UniProt Q9BX63)
Chain of UniProt Q9BX63 (Q9BX63 whole entry, looked up): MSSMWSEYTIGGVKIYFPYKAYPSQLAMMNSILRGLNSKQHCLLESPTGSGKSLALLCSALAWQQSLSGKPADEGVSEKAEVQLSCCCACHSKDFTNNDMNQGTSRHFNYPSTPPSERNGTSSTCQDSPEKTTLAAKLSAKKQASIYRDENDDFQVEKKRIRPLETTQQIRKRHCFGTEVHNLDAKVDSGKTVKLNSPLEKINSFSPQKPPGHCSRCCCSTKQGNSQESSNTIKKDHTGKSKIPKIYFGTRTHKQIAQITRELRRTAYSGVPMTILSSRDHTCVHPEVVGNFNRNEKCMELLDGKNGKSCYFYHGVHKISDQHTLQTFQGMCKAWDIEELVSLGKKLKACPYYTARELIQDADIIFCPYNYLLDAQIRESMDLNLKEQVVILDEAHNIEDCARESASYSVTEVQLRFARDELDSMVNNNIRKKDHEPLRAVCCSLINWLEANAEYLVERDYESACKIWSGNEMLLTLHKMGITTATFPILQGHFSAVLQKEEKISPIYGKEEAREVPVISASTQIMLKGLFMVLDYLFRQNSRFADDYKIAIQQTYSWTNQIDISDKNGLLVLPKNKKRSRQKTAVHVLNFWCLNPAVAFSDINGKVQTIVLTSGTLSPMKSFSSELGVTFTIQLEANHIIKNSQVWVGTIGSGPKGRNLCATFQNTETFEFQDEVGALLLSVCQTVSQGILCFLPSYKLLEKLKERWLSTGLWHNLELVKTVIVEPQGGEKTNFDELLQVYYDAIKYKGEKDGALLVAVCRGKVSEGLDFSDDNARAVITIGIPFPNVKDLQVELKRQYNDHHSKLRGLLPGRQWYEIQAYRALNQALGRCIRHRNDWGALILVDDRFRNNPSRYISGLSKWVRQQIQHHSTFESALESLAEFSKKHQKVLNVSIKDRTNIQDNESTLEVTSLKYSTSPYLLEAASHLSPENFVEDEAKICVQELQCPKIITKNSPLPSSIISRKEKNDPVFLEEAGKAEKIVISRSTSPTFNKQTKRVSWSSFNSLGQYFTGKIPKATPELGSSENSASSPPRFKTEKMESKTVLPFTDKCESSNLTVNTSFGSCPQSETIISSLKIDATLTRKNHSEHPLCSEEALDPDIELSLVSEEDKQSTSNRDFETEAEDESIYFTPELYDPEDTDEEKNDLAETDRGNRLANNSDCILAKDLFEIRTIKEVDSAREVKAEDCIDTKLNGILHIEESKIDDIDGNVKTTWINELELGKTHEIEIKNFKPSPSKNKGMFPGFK
inactive: [1] 0.139 | [2] -0.139 | [4] -0.099 | [5] 0.001 | [6] -0.025 | [7] 0.054 | [9] -0.07 | [10] 0.077 | [11] -0.055

ADD1 isoform 4 (UniProt P35611)
inactive: [6] 0.05 | [9] 0.027

ALDH2 isoform 2 (UniProt P05091)
inactive: [1] -0.345 | [2] -0.389 | [4] -0.351 | [5] -0.14 | [6] 0.083 | [7] -0.055 | [9] 0.051 | [10] -0.36 | [11] 0.118

ADD2 isoform 9 (UniProt P35612)
inactive: [1] 0 | [5] -0.052 | [8] -0.225
active: [3] -1.2

ACSL6 isoform 1 (UniProt Q9UKU0)
Chain of UniProt Q9UKU0 (Q9UKU0 whole entry, looked up): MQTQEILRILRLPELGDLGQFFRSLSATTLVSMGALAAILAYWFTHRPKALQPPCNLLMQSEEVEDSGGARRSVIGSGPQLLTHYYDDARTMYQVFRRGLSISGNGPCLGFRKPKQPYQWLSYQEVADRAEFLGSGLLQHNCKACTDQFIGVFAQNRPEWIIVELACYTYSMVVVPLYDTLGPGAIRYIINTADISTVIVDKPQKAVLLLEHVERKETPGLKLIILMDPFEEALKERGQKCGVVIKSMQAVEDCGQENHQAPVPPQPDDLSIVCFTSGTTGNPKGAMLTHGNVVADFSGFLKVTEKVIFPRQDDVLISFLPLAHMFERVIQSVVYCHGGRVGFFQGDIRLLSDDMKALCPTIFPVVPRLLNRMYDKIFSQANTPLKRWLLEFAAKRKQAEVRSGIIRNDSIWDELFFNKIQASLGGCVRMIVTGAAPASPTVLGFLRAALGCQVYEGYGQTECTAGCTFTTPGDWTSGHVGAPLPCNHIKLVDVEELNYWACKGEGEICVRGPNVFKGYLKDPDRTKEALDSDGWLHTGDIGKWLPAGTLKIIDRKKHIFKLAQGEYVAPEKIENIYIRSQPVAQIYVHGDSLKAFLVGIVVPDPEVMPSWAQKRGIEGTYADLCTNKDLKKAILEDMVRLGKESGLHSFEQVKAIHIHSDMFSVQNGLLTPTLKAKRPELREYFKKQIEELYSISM
inactive: [1] 0.061 | [3] -0.152 | [4] -0.174 | [5] -0.056 | [6] 0.048 | [8] -0.077 | [9] -0.421

ARFIP1 isoform 2 (UniProt P53367)
inactive: [1] 0.11 | [3] -0.147 | [5] 0.012 | [6] 0.331 | [8] -0.08 | [9] -0.062

ADAM15 (UniProt Q13444)
inactive: [1] -0.023 | [2] 0.034 | [4] -0.024 | [5] 0.085 | [6] 0.092 | [9] 0.031

AKNA (UniProt Q7Z591)
active: [5] 1.72
inactive: [1] -0.069

ACTR3B (UniProt Q9P1U1)
inactive: [4] -0.217 | [6] -0.067

BRMS1 (UniProt Q9HCU9)
inactive: [2] 0.15 | [3] 0.121 | [6] -0.053 | [7] -0.097 | [8] -0.042 | [9] -0.033 | [10] -0.178 | [11] 0.078

BRD2 isoform 2 (UniProt P25440)
inactive: [1] -0.01 | [2] -0.209 | [4] -0.112 | [5] -0.159 | [6] -0.214

ATXN3 isoform 1 (UniProt P54252)
Chain of UniProt P54252 (P54252 whole entry, looked up): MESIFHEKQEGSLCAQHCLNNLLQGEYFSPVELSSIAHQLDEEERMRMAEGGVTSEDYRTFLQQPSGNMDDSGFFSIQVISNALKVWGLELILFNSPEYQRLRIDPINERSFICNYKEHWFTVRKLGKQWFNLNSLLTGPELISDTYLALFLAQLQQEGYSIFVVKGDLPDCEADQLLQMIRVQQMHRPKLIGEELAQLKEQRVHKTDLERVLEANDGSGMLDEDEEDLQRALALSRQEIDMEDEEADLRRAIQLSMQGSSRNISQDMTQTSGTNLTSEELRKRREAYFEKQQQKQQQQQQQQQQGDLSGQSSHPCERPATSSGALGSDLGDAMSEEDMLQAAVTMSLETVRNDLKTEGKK
inactive: [2] -0.256 | [3] -0.137 | [4] -0.019 | [6] -0.003 | [7] -0.01 | [8] 0.093 | [10] -0.015 | [11] 0.058

ANGEL1 (UniProt Q9UNK9)
inactive: [4] -0.004

BRAF (UniProt P15056)
inactive: [1] -0.102 | [2] -0.079 | [4] -0.046 | [5] 0.009 | [6] 0.012 | [7] -0.002 | [8] 0.024 | [9] -0.007 | [10] -0.067 | [11] 0.035

BRD8 isoform 2 (UniProt Q9H0E9)
inactive: [1] -0.016 | [2] -0.205 | [4] -0.13 | [5] 0.039 | [6] -0.092 | [7] -0.019 | [9] 0.102 | [10] -0.09 | [11] 0.045

ALG14 (UniProt Q96F25)
inactive: [2] 0.018 | [3] -0.118 | [4] -0.081 | [6] 0.29 | [7] 0.028 | [8] 0.076 | [9] 0.061 | [10] -0.123 | [11] -0.063
